Experimental findings from PubChem BioAssay (Tox21) are described below.

Inconclusive results are not listed. Where a call stands in place of a potency, no number is given. Activity calls are given as the source filed them. The call rests on the fitted dose curve; in most records, active means well fitted cell-killing curve with a large enough effect in the repeat runs; inconclusive means weak or mixed curves, or effect the other way; inactive means flat fitted curve, though single readings scatter.

The assay can be described thus: Nuclear factor erythroid 2-related factor 2/antioxidant responsive element (Nrf2/ARE) small molecule agonists: qHTS cell viability counter screen in human keratinocytes (AID 1919968). Further: nearly all actives have a fitted effect of over 55% in size. To be noted: KeratinoSens HaCaT ARE cells viability, CellTiter-Fluor, 24 h; series mostly up to 92.4 µM. The source says:
U.S. Tox21 Program National Center for Advancing Translational Sciences [NCATS] Division of Preclinical Innovation [DPI] U.S. Environmental Protection Agency [EPA] National Institutes of Environmental Health Sciences [NIEHS] National Toxicology Program [NTP] U.S. Food and Drug Administration [FDA] Tox21 Assay Overview: Oxidative stress has been implicated in the pathogenesis of a variety of diseases ranging from cancer to neurodegeneration. The antioxidant response element (ARE) signaling pathway plays an important role in the amelioration of oxidative stress. The KeratinoSens (Givaudan, Switzerland) is an in vitro test method which quantifies luciferase induction as a measure of activation of Keap1-Nrf2-antioxidationt/electrophile response element (ARE) dependant pathway in HaCaT human keratinocytes stably transfected with a selectable plasmid. The KeratinoSens assay is a cell-based assay with a reporter cell line to detect potential skin sensitizers by their ability to induce the Nrf2/ARE-response. The activation of the report gene under culture conditions can be detected by ONE-Glo Luciferase Assay System (Promega, Madison, WI). This cell line has been used to screen the Tox21 10K compound library to identify agonists that induce oxidative stress. The cytotoxicity of the Tox21 compound library against the KS-ARE cell line was tested in parallel by measuring the cell viability using CellTiter- Fluor assay system (Promega, Madison, WI) in the same wells.
Tox21 Assay Protocol Summary: HaCaT derived cell line KeratinoSens were dispensed at 1,500 cells/5uL/well in 1536-well white wall/solid bottom plates using a Multidrop Combi (ThermoFisher Scientific, Waltham, MA) dispenser. After the assay plates were incubated at 37 C/5% CO2 for 5 h, 23 nL of compounds dissolved in DMSO, positive controls or DMSO only was transferred to the assay plate by a pintool workstation (Kalypsys, San Diego, CA). The plates were incubated at 37 C/5% CO2 for 23 h, followed by addition of 1uL/well of CellTiter-Fluor reagent into the assay plates using a Flying Reagent Dispenser (Aurora Discovery, San Diego, CA) for cell viability readout that measures cytotoxicity. After 1 h incubation at 37 C/5% CO2 the fluorescence intensity was measured using a ViewLux (PerkinElmer, Shelton, CT) plate reader.
A general note: qHTS replaces the single test concentration by a dilution series.
`CCCCCCCCSCC`: the Potency entry is “inactive”.
Regarding `CC(C)(C)NCC(O)COc1ccccc1OCC1CCCO1` (stereo not given), the Potency entry is “inactive”.
The value for `CCC(C(=O)NC(N)=O)c1ccccc1` (stereo not given) was “inactive”; that for `C=C1[C@H]2CC[C@@H]3[C@H]2C(C)(C)CCC[C@]13C` was “inactive”.
With `CC(C)(C)c1n[nH]c(=O)n(N)c1=O` the entry was “inactive”; with `CCOC(=O)[C@H](CCc1ccccc1)N[C@@H](C)C(=O)N1C(=O)N(C)C[C@H]1C(=O)O`, “inactive”; with `Nc1cc(S(=O)(=O)O)cc2cc(S(=O)(=O)O)cc(O)c12`, “inactive”.
Regarding `OC[C@H]1O[C@@H]2O[C@H]3[C@H](O)[C@@H](O)[C@@H](O[C@H]4[C@H](O)[C@@H](O)[C@@H](O[C@H]5[C@H](O)[C@@H](O)[C@@H](O[C@H]6[C@H](O)[C@@H](O)[C@@H](O[C@H]7[C@H](O)[C@@H](O)[C@@H](O[C@H]8[C@H](O)[C@@H](O)[C@@H](O[C@H]1[C@H](O)[C@H]2O)O[C@@H]8CO)O[C@@H]7CO)O[C@@H]6CO)O[C@@H]5CO)O[C@@H]4CO)O[C@@H]3CO`, the Potency entry was “inactive”.
With `Nc1cc([N+](=O)[O-])ccc1Cl` the entry was “inactive”; with `CC(C#N)(CCC(=O)O)N=NC(C)(C#N)CCC(=O)O` (stereo not given), “inactive”; with `CC(C)[C@H]1CC[C@@H](C)CC1=O`, “inactive”.
As for `c1c[nH]cn1`, the Potency result was “inactive”.
With `Cc1ccc(C(C)c2ccc(C)c(C)c2)cc1C` the entry was “inactive”; with `COc1ccc(OC)c(C(O)CNC(=O)CN)c1` (stereo not given), “inactive”.
For `Cc1cc(O)cc(C)c1Cl`, the Potency entry is “inactive”.
The value for `C[N+]1([O-])CCOCC1` was “inactive”; that for `C[Si](C)O[Si](C)C` was “inactive”.
For `CN(CCOc1ccc(CC2SC(=O)NC2=O)cc1)c1ccccn1` (stereo not given), the Potency result was “inactive”.
With `CC(C)c1cccc(C(C)C)c1N` the entry was “inactive”.
Take `C=C[C@H]1CN2CC[C@H]1C[C@H]2[C@H](O)c1ccnc2ccc(OC)cc12`: the Potency entry is “inactive”.
With `CC[C@]12CCCN3CCc4c(n(c5ccccc45)[C@@](O)(C(=O)OC)C1)[C@@H]32` the entry was “inactive”.
As for `OCC1CCC(CO)CC1` (stereo not given), the Potency result was “inactive”.
The value for `C/C=C(\C)C(=O)OC/C=C(\C)CCC=C(C)C` was “inactive”; that for `CN(C)N=Nc1ccccc1` was “inactive”.
The value for `CCN(C=O)CC` was “inactive”; that for `NC1CCCCC1N` (stereo not given) was “inactive”.
As for `C/C(Cl)=C/CCl`, the Potency entry was “inactive”.
With `Cc1cccc2cccnc12` the entry was “inactive”; with `NCCC(O)(P(=O)(O)O)P(=O)(O)O`, “inactive”; with `Cc1ccccc1N=O`, “inactive”.
The value for `CC[C@H](C)[C@@H](C(=O)O)n1sc2ccccc2c1=O` was “inactive”; that for `O=c1cccc[nH]1` was “inactive”.
The value for `COC(=O)OC` was “inactive”.
With `C[Si]1(C)O[Si](C)(C)O[Si](C)(C)O[Si](C)(C)O[Si](C)(C)O1`, the Potency entry was “inactive”.
The value for `CC(=O)c1ccc2ccccc2c1` was “inactive”; that for `FC(F)(F)c1ccccc1` was “inactive”.
With `CCN(CC)CCNC(=O)c1ccc(NC(C)=O)cc1`, the Potency result is “inactive”.
The value for `O=C(O)c1ccc([N+](=O)[O-])cc1` was “inactive”; that for `O=c1c(-c2ccc(O)cc2)coc2cc(O)ccc12` was “inactive”; that for `CCCCCCCCCCCCC(=O)O` was “inactive”.
